Experiment [1] is described as follows: NCI Yeast Anticancer Drug Screen. Data for the rad50 strain (AID 155).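 Note: 0% = growth of vehicle-only cultures of the same strain.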 The following applies: S. cerevisiae rad50 strain growth inhibition, hits give high values. The essentials: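 Readout: growth inhibition relative to vehicle-treated cultures. Compound exposure was carried out in a genetically defined yeast strain deficient in DNA damage repair.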
The nature of experiment [2]: NCI Yeast Anticancer Drug Screen. Data for the mec2-1 strain (AID 157). The following applies: S. cerevisiae mec2-1 strain, hits give high values. The essentials: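 Mutant yeast (mec2-1) grown with compound; growth inhibition relative to vehicle control reported.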
Experiment [3] is described as follows: NCI Yeast Anticancer Drug Screen. Data for the sgs1 mgt1 strain (AID 161).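 Note: 0% = growth of cultures given vehicle only.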 The following applies: S. cerevisiae sgs1 mgt1 strain, hits give high values. The essentials:
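Compounds are added to genetically altered yeast, and growth is compared with cultures given vehicle alone to give percent inhibition.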

Experiment [4] is described as follows: NCI Yeast Anticancer Drug Screen. Data for the cln2 rad14 strain (AID 165).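 Note: 0% = growth equal to vehicle treated cultures.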 The following applies: S. cerevisiae cln2 rad14 strain, hits give high values. Summed up:
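Readout is yeast growth inhibition versus vehicle-treated controls, using a strain with cln2 and rad14 alterations exposed to compound.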

Experiment [5] in a line: NCI Yeast Anticancer Drug Screen. Data for the bub3 strain (AID 167). The following applies: S. cerevisiae bub3 mutant strain, hits give high values. Summed up: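 Readout: yeast growth inhibition, expressed relative to vehicle-only wells. The test organism is a mutant strain from a panel with lesions in DNA repair or checkpoint genes.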
Experiment [6] can be described thus: NCI Yeast Anticancer Drug Screen. Data for the mlh1 rad18 strain (AID 175). The following applies: S. cerevisiae mlh1 rad18 strain growth inhibition, hits give high values. Summed up: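 Genetically defined yeast (DNA repair-deficient) exposed to compounds; growth inhibition determined relative to vehicle.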
The mark [7] stands for this setting: at 5.0 µM (retest, dose inferred, filed as 0.5).
[8] abbreviates: at 50.0 µM (retest, dose inferred, filed as 5.0).

Each structure is given as a SMILES string. Compounds without any hit were thinned out: in the full panel of roughly 79,000, 15% have a hit. Values without a mark were called inactive. Activity calls are given as the source filed them. Cut-off read from the data, not from the text of the source: active = growth inhibition above about 70%; inactive = the rest.

As to `CCC(CCCN(CC)CCc1ccccc1)OC(=O)c1cc(OC)c(OC)c(OC)c1` (configuration not stated), the growth inhibition was 5% in experiment [1] (setting [7]); 17% in experiment [1] (setting [8]); 22.4% in experiment [1] (at 50.0 µM); -10% in experiment [2] (setting [7]); 6% in experiment [2] (setting [8]); 27.2% in experiment [2] (at 50.0 µM). Further, the growth inhibition in experiment [3] (setting [7]) was -1%; in experiment [3] (setting [8]) it was 30%; in experiment [3] (at 50.0 µM), 37.8%; in experiment [4] (setting [7]), 2%; in experiment [4] (setting [8]), 0%; in experiment [4] (at 50.0 µM) it was 35.6%. In addition, the growth inhibition is 4% in experiment [5] (setting [7]); 18% in experiment [5] (setting [8]); 4% in experiment [5] (at 50.0 µM); 5% in experiment [6] (setting [7]); 10% in experiment [6] (setting [8]); 54.5% in experiment [6] (at 50.0 µM).

As to `CC(=O)c1csc2c1C(=O)c1scc(C(C)=O)c1C2=O`, the growth inhibition in experiment [1] (setting [7]) is 26%; in experiment [1] (setting [8]) it was 48%; in experiment [1] (at 50.0 µM), 48.5%; in experiment [2] (setting [7]), 27%; in experiment [2] (setting [8]), 49%; in experiment [2] (at 50.0 µM), 30.9%. Moreover, the growth inhibition in experiment [3] (setting [7]) is 24%; in experiment [3] (setting [8]), 43%; in experiment [3] (at 50.0 µM), 90.3% (active); in experiment [4] (setting [7]), 14%; in experiment [4] (setting [8]), 36%; in experiment [4] (at 50.0 µM), 88.6% (active). The growth inhibition was 37% in experiment [5] (setting [7]); 47% in experiment [5] (setting [8]); 90.3% (active) in experiment [5] (at 50.0 µM); 32% in experiment [6] (setting [7]); 49% in experiment [6] (setting [8]); 87% (active) in experiment [6] (at 50.0 µM).

Regarding `CN(C)CCC(/C=C/c1ccccc1)=N\Nc1c(F)c(F)c(F)c(F)c1F`, the growth inhibition in experiment [1] (setting [7]) was -2%; in experiment [1] (setting [8]), 8%; in experiment [1] (at 50.0 µM) it was 58%; in experiment [2] (setting [7]) it was -2%; in experiment [2] (setting [8]), 1%; in experiment [2] (at 50.0 µM), 8.9%. The growth inhibition in experiment [3] (setting [7]) was 2%; in experiment [3] (setting [8]), -8%; in experiment [3] (at 50.0 µM) it was 35.4%; in experiment [4] (setting [7]), -3%; in experiment [4] (setting [8]) it was 6%; in experiment [4] (at 50.0 µM), -3.55%. The growth inhibition was 1% in experiment [5] (setting [7]); -14% in experiment [5] (setting [8]); 40% in experiment [5] (at 50.0 µM); -4% in experiment [6] (setting [7]); -2% in experiment [6] (setting [8]); 86.8% (active) in experiment [6] (at 50.0 µM).

Consider `Cc1ccc(/C=C2\CCCc3ccccc3C2=O)cc1`, for which the growth inhibition was 0% in experiment [1] (setting [7]); 7% in experiment [1] (setting [8]); 51.3% in experiment [1] (at 50.0 µM); 7% in experiment [2] (setting [7]); 23% in experiment [2] (setting [8]); 7.9% in experiment [2] (at 50.0 µM). For the same compound, the growth inhibition in experiment [3] (setting [7]) is 8%; in experiment [3] (setting [8]) it was 33%; in experiment [3] (at 50.0 µM), 55.8%; in experiment [4] (setting [7]) it was -11%; in experiment [4] (setting [8]), -11%; in experiment [4] (at 50.0 µM), 11.3%. The growth inhibition in experiment [5] (setting [7]) was 59%; in experiment [5] (setting [8]) it was 81% (active); in experiment [5] (at 50.0 µM), 72.3% (active); in experiment [6] (setting [7]), 7%; in experiment [6] (setting [8]) it was 23%; in experiment [6] (at 50.0 µM), 55.1%.

Turning to `C=C(Cl)C(=NC(C)(C)C)Nc1ccccc1C`, the growth inhibition in experiment [1] (setting [7]) was 27%; in experiment [1] (setting [8]), 53%; in experiment [1] (at 50.0 µM), 69.3%; in experiment [2] (setting [7]) it was 20%; in experiment [2] (setting [8]), 56%; in experiment [2] (at 50.0 µM) it was 74.9% (active). For the same compound, the growth inhibition is 25% in experiment [3] (setting [7]); 61% in experiment [3] (setting [8]); 81.4% (active) in experiment [3] (at 50.0 µM); 29% in experiment [4] (setting [7]); 37% in experiment [4] (setting [8]); 66% in experiment [4] (at 50.0 µM). Also, the growth inhibition in experiment [5] (setting [7]) was 22%; in experiment [5] (setting [8]), 60%; in experiment [5] (at 50.0 µM) it was 83.8% (active); in experiment [6] (setting [7]), 30%; in experiment [6] (setting [8]), 80% (active); in experiment [6] (at 50.0 µM), 40.1%.

Turning to `CC(C)CCCC(C)[C@H]1CCC(C2C[C@@H](O)[C@@H]3CC(O)[C@@H](O)C[C@]3(CO)C2=O)[C@]1(C)CCO` (some centres not stated), the growth inhibition in experiment [1] (setting [7]) is -14%; in experiment [1] (setting [8]), 99% (active); in experiment [1] (at 50.0 µM), 92.5% (active); in experiment [2] (setting [7]), -13%; in experiment [2] (setting [8]), 99% (active); in experiment [2] (at 50.0 µM), 92.5% (active). Further, the growth inhibition in experiment [3] (setting [7]) was -6%; in experiment [3] (setting [8]), 99% (active); in experiment [3] (at 50.0 µM), 91.7% (active); in experiment [4] (setting [7]), 13%; in experiment [4] (setting [8]) it was 98% (active); in experiment [4] (at 50.0 µM), 90.2% (active). The growth inhibition is 4% in experiment [5] (setting [7]); 98% (active) in experiment [5] (setting [8]); 91.6% (active) in experiment [5] (at 50.0 µM); -10% in experiment [6] (setting [7]); 98% (active) in experiment [6] (setting [8]); 92% (active) in experiment [6] (at 50.0 µM).

Regarding `CN(C)c1cccc(F)c1C(=O)NC(=O)Nc1ccc(Cl)cc1`, the growth inhibition was 2% in experiment [1] (setting [7]); 3% in experiment [1] (setting [8]); 79.7% (active) in experiment [1] (at 50.0 µM); 1% in experiment [2] (setting [7]); 4% in experiment [2] (setting [8]); 75.7% (active) in experiment [2] (at 50.0 µM). Moreover, the growth inhibition in experiment [3] (setting [7]) was 0%; in experiment [3] (setting [8]), 7%; in experiment [3] (at 50.0 µM) it was 85.9% (active); in experiment [4] (setting [7]) it was 51%; in experiment [4] (setting [8]), -2%; in experiment [4] (at 50.0 µM), 72% (active). Also, the growth inhibition in experiment [5] (setting [7]) was 1%; in experiment [5] (setting [8]), 11%; in experiment [5] (at 50.0 µM), 83% (active); in experiment [6] (setting [7]), 17%; in experiment [6] (setting [8]), -2%; in experiment [6] (at 50.0 µM), 91.5% (active).

Regarding `COc1cc(C(c2cc3c(cc2O)OCO3)N2CCOCC2)cc(OC)c1OC` (configuration not stated), the growth inhibition in experiment [1] (setting [7]) was 0%; in experiment [1] (setting [8]), 23%; in experiment [1] (at 50.0 µM), 35.5%; in experiment [2] (setting [7]), -23%; in experiment [2] (setting [8]), 13%; in experiment [2] (at 50.0 µM) it was 67.7%. Further, the growth inhibition in experiment [3] (setting [7]) is -3%; in experiment [3] (setting [8]), 28%; in experiment [3] (at 50.0 µM), 17%; in experiment [4] (setting [7]), 4%; in experiment [4] (setting [8]), 8%; in experiment [4] (at 50.0 µM), 20.6%. Besides, the growth inhibition was 2% in experiment [5] (setting [7]); 11% in experiment [5] (setting [8]); 7.1% in experiment [5] (at 50.0 µM); -4% in experiment [6] (setting [7]); 21% in experiment [6] (setting [8]); 19% in experiment [6] (at 50.0 µM).

Take `O=C(O)C(c1ccc(Cl)cc1)c1ccc(Cl)cc1`: the growth inhibition is 10% in experiment [1] (setting [7]); 98% (active) in experiment [1] (setting [8]); 95.3% (active) in experiment [1] (at 50.0 µM); 9% in experiment [2] (setting [7]); 98% (active) in experiment [2] (setting [8]); 95.5% (active) in experiment [2] (at 50.0 µM). Moreover, the growth inhibition in experiment [3] (setting [7]) was 7%; in experiment [3] (setting [8]) it was 99% (active); in experiment [3] (at 50.0 µM), 91.9% (active); in experiment [4] (setting [7]), 6%; in experiment [4] (setting [8]) it was 97% (active); in experiment [4] (at 50.0 µM), 92.5% (active). The growth inhibition in experiment [5] (setting [7]) is 9%; in experiment [5] (setting [8]) it was 99% (active); in experiment [5] (at 50.0 µM), 97.4% (active); in experiment [6] (setting [7]), 13%; in experiment [6] (setting [8]), 96% (active); in experiment [6] (at 50.0 µM), 95.8% (active).

These data come from PubChem BioAssay (NCI).
